VACV Venus inh: qHTS for Stage-Specific Inhibitors of Vaccinia Orthopoxvirus: Venus Reporter Primary qHTS; Vaccinia virus Venus reporter expression, fluorescence; Potency, µM (top dose mostly 36.5 µM), without a hit: at the top dose activity change, negative = inhibition, actives largely listed as inhibitors; hit rate 0.46% among 330,000; AID 720580, 2013; calls by dose curve; tested in A549 cells; note: nearly all actives have a fitted effect of over 30% in size
MARV entry inh: qHTS for inhibitors of binding or entry into cells for Marburg Virus; Marburg virus pseudotyped entry inhibition, cell reporter; AID 540276, 2011; Potency, µM (series often up to 37.8 µM), for inactives: at the highest dose activity change, negative = inhibition, actives largely listed as inhibitors; hit rate 1.8% among 300,000; calls by dose curve; tested in HEK293 cells
VACV mCherry inh: qHTS for Stage-Specific Inhibitors of Vaccinia Orthopoxvirus: mCherry Reporter Primary qHTS. AID 720579, 2013. hit rate 0.63% among 310,000. Vaccinia virus mCherry reporter infection, fluorescence. Potency, µM (series often up to 36.5 µM), inactives show at the top dose activity change, negative = inhibition, hits mostly inhibitors; calls by dose curve; tested in A549 cells; note: nearly all actives have a fitted effect of over 35% in size
HCV inh: qHTS Assay for Inhibitors of Hepatitis C Virus (HCV); Huh7.5.1 HCVcc-Cre infection, luciferase reporter, 44 h; Potency, µM (doses to about 41.8 µM), without a hit: at the highest dose activity change, negative = inhibition, hits mostly inhibitors; hit rate 3.4% among 340,000; AID 651820, 2012; active = well fitted inhibition curve with a large enough effect; inconclusive = small, poorly fitted or top-dose-only effect, or another doubt; inactive = no such curve, though single readings can be large or run the other way
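Infectious HCV cell culture screen: compound-treated cells (1,000/well, pre-plated 4 h) are infected with HCVcc-Cre at roughly 0.5 moi and grown 44 h. Infection is quantified by luciferase signal after 15 min substrate incubation at room temperature.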
FMDV inh: High Throughput Screening for Foot and Mouth Disease Virus Antivirals | hit rate 1.2% among 410,000 | Potency, µM (series often up to 57.9 µM), for inactives: at the top dose activity change, negative = inhibition, most hits filed as inhibitors | FMDV antiviral cell-based qHTS; calls by dose curve; tested in HEK293T cells; note: read-out not given here; nearly all actives have a fitted effect of over 45% in size
Lassa entry inh: qHTS for Inhibitors of binding or entry into cells for Lassa Virus; Lassa virus pseudotype entry inhibition, cell reporter; Potency, µM (titrated, usually from 37.9 µM), for the others: at the highest dose activity change, negative = inhibition, most hits filed as inhibitors; hit rate 1.2% among 300,000; AID 540256, 2011; calls by dose curve; tested in HEK293 cells; note: nearly all actives have a fitted effect of over 50% in size
* hit, by the source's call; i = inactive; ? = inconclusive; nt = no result shown; [ ] = remark or other dose. Rows were chosen to be rich in hits. Some 5.3% of all compounds tested hit in one or more screens of this group. % is set by controls: 0 for no effect and ±100 for the full control effect; potency is the fitted concentration of half-maximal effect.

SMILES | VACV Venus inh | MARV entry inh | VACV mCherry inh | HCV inh | FMDV inh | Lassa entry inh
COc1ccc(-c2cc(C)no2)cc1S(=O)(=O)N1CCCCC1 | nt | nt | nt | -13.2% | 1.8% | nt
CCCc1nc2ccccc2c(=O)n1/N=C/c1ccccc1O | ? | ? | 10µM* | ? | -24.6% | ?
CCCCOc1ccc(Cn2c(=O)sc3ccccc32)cc1 | -3.9% | -18.5%[46.1 µM] | -10.3% | nt | -2.3% | -5.6%[46.1 µM]
Cc1cc2nc(-c3ccc(SCc4ccc(C(=O)O)cc4)nc3)[nH]c2cc1C | -7.8% | 5.62µM* | -15.3% | ? | 50.3% | ?
OCC1(Cc2ccccc2)CCCN(Cc2cn[nH]c2-c2ccccc2)C1 (centres undefined) | -14.0% | ? | -11.4% | 12.9% | -16.4% | -13.5%
NNC(=O)c1cc(C2CC2)nc2ccc(Br)cc12 | -17.3% | ? | -28.9% | ? | -15.4% | -31.2%[46.1 µM]
CC(=O)Nc1ccc(CCNC(=O)c2ccc3ccccc3c2O)cc1 | 12.9% | ? | i | ? | 2.6% | 1µM*
Cc1ccccc1-n1nc(C(=O)c2cccs2)cc(-c2nc3ccccc3[nH]2)c1=N | nt | ? | nt | 10µM* | -10.1% | -6.7%
COc1cc2c(cc1OC)CN(C(=O)c1cc(S(=O)(=O)N3CCOCC3)c(Cl)cc1Cl)CC2 | -22.2% | -10.1%[46.1 µM] | -26.6% | 25.1µM* | ? | -22.3%[46.1 µM]
CC[C@]12c3[nH]c4cc(-c5ccco5)ccc4c3CCN1C(=O)[C@@H](CC(=O)NC/C=C(\C)CCC=C(C)C)C[C@@H]2C(=O)N1CCN(C(=O)c2ccco2)CC1 | ? | -2.5% | ? | 12.6µM* | ? | nt
O=C(Nc1cc(S(=O)(=O)N2CCOCC2)ccc1N1CCOCC1)c1ccccc1[N+](=O)[O-] | nt | nt | nt | 14.2% | 2.3% | nt
COc1ccc(NC(=O)c2sc3nc(C)nc(N4CCN(c5ccccn5)CC4)c3c2C)cc1Cl | -18.6% | 2.4%[46.1 µM] | -3.2% | ? | -19.8% | ?
CC1(C)[C@H]2CC=C(CN3CCC(N4CCC(C(=O)N5CCCC5)CC4)CC3)[C@@H]1C2 | -16.2% | -29.7%[46.1 µM] | ? | 31.6µM* | -16.2% | -1.4%
COc1ccc(OC)c(NC(=O)Cn2cc(C(=O)c3cccs3)c3ccccc32)c1 | -5.4%[7.34 µM] | -7.7%[46.1 µM] | -13.2%[7.34 µM] | nt | -16.9% | -18.3%[46.1 µM]
c1ccc(C(c2nnnn2C2CCCC2)N2CCN(c3ccccc3)CC2)cc1 (centres undefined) | -11.5% | ? | -13.4% | -3.0% | -4.0% | 18.3µM*
CC#CC(C)C(OCOC)C(CC(C)Cc1cc(Br)cc(OCc2ccccc2)c1OC)OC (centres undefined) | nt | -10.3%[14.2 µM] | nt | nt | nt | nt
N#Cc1cnc(SCCc2ccccc2)nc1N | nt | -9.3% | nt | 2.24µM* | 3.4% | -39.0%
CCCn1c(SCC(=O)Nc2nc(-c3ccc(OC)cc3)cs2)nc2c1c(=O)n(C)c(=O)n2C | -4.0% | ? | 6.5% | 22.0% | ? | 4.2%
COc1ccccc1C(=O)NC1CCCCCCC1 | nt | 8.6% | nt | -12.6% | 39.8% | 19.7%
O=C(c1ccco1)N1CCN(S(=O)(=O)c2ccc(Oc3ccccc3)cc2)CC1 | nt | ? | nt | 14.1µM* | ? | -21.0%
Cc1ccc(NC(=O)c2cc(S(=O)(=O)N3CCOCC3)c(Cl)cc2Cl)cc1 | -29.4% | nt | ? | nt | 25.1µM* | ?
COc1cc(C(CC(=O)NCc2ccc(F)cc2)N2Cc3ccccc3C2=O)cc(OC)c1OC (centres undefined) | -6.4% | nt | -14.1% | nt | 40.2% | -11.2%[46.1 µM]
COc1ccc(-c2ccc(OC)c(OC)c2OC)c(OC)c1OC | -19.0% | -15.8% | -2.7% | 11.5% | 0.0% | ?
CCOC(=O)c1c(C)nc2sc3c(=O)n(-c4ccc(OC)cc4)cnc3c2c1-c1ccc(OC)cc1 | -3.4% | 2.4% | -14.9% | 1.6% | -1.1% | -9.4%
O=C(CCl)c1ccc2c(c1)CCN2C(=O)C1CCCCC1 | -11.8% | ? | i | ? | 20µM* | -3.8%[46.1 µM]
C=Cc1ncc(OC)c2c1[nH]c1ccccc12 | ? | nt | ? | ? | 15.8µM* | nt
COc1cc(CNCc2cc3ccc(F)cc3nc2N2CCOCC2)cc(OC)c1OC | 33.0% | nt | -2.6% | nt | -0.4% | nt

Assay outcomes (PubChem BioAssay)
